Test results reported in PubChem BioAssay (NCI).
About 83,000 compounds went through this panel and 20% of them were active in at least one assay; those are over-represented in the sample as a whole.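 96-well plates, one dose, 48 hours. Percent growth reported; active if below 10.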 The source made the active and inactive calls.

How the values were obtained:
Experiment in all cases: NCI-60 one-dose screen, 48 h (100 = growth as untreated, 0 = no growth, -100 = all killed)
Conditions in all cases: 10 µM unless noted
NCI-H23 lung = tested on: NCI-H23 lung
NCI-H226 lung = tested on: NCI-H226 lung
NCI-H322M lung = tested on: NCI-H322M lung
HOP-62 NSCLC = tested on: HOP-62 NSCLC
NCI-H460 lung = tested on: NCI-H460 lung
HOP-92 NSCLC = tested on: HOP-92 NSCLC
NCI-H522 lung = tested on: NCI-H522 lung
A549/ATCC NSCLC = tested on: A549/ATCC NSCLC
786-0 renal = tested on: 786-0 renal
COLO 205 colon = tested on: COLO 205 colon
DU-145 prostate = tested on: DU-145 prostate
K-562 leukemia = tested on: K-562 leukemia
MALME-3M melanoma = tested on: MALME-3M melanoma
MDA-MB-231 breast = tested on: MDA-MB-231 breast
RXF 393 renal = tested on: RXF 393 renal
SF-268 CNS = tested on: SF-268 CNS
SF-295 CNS = tested on: SF-295 CNS
SF-539 CNS = tested on: SF-539 CNS
UACC-257 melanoma = tested on: UACC-257 melanoma
M14 melanoma = tested on: M14 melanoma

Measured: growth

C[N+](C)(C/C=C/c1ccccc1)Cc1ccccc1
inactive: NCI-H23 lung 85.2% | NCI-H226 lung 93.1% | NCI-H322M lung 89.7% | HOP-62 NSCLC 96.7% | NCI-H460 lung 102% | HOP-92 NSCLC 104% | NCI-H522 lung 90.7% | A549/ATCC NSCLC 94.4% | 786-0 renal 99.1% | COLO 205 colon 104% | DU-145 prostate 102% | K-562 leukemia 110% | MALME-3M melanoma 86.8% | MDA-MB-231 breast 102% | RXF 393 renal 99.2% | SF-268 CNS 90.3% | SF-295 CNS 93.5% | SF-539 CNS 93.9% | UACC-257 melanoma 97.7% | M14 melanoma 85.6%

Cn1cc(-c2nonc2-c2c[nH]c3ccc(F)cc23)c2cc(Br)ccc21
active: K-562 leukemia 7.64%
inactive: NCI-H23 lung 52.7% | NCI-H226 lung 79.5% | NCI-H322M lung 44.9% | HOP-62 NSCLC 40.5% | NCI-H460 lung 19.8% | HOP-92 NSCLC 76% | NCI-H522 lung 14.8% | A549/ATCC NSCLC 35.9% | 786-0 renal 45.9% | COLO 205 colon 54% | DU-145 prostate 50.2% | MALME-3M melanoma 61% | MDA-MB-231 breast 34.9% | RXF 393 renal 74.2% | SF-268 CNS 49.9% | SF-295 CNS 36.5% | SF-539 CNS 67.8% | UACC-257 melanoma 63.3% | M14 melanoma 36.5%

COc1ccc(C/C(C)=C(\c2ccc(O)cc2)c2ccc(OCCN3CCCC3)cc2)cc1
inactive: NCI-H23 lung 105% | NCI-H226 lung 113% | NCI-H322M lung 99.2% | HOP-62 NSCLC 102% | NCI-H460 lung 113% | HOP-92 NSCLC 104% | NCI-H522 lung 97.5% | A549/ATCC NSCLC 98% | 786-0 renal 100% | COLO 205 colon 111% | DU-145 prostate 104% | K-562 leukemia 85.5% | MALME-3M melanoma 94.1% | MDA-MB-231 breast 104% | RXF 393 renal 136% | SF-268 CNS 107% | SF-295 CNS 102% | SF-539 CNS 99.9% | UACC-257 melanoma 99.1% | M14 melanoma 95.2%

CCOC(=O)c1c(C)nc2c(c1N)CC(=O)N2Cc1cc(OC)c(OC)c(OC)c1
inactive: NCI-H23 lung 39.7% | NCI-H226 lung 70.5% | NCI-H322M lung 81.3% | HOP-62 NSCLC 32.5% | NCI-H460 lung 17.6% | HOP-92 NSCLC 62.6% | NCI-H522 lung 33.2% | A549/ATCC NSCLC 40.7% | 786-0 renal 66.2% | COLO 205 colon 20.4% | DU-145 prostate 80.6% | K-562 leukemia 14.6% | MALME-3M melanoma 45% | MDA-MB-231 breast 55.3% | RXF 393 renal 73.2% | SF-268 CNS 69.5% | SF-295 CNS 39.5% | SF-539 CNS 66.2% | UACC-257 melanoma 53% | M14 melanoma 28.1%

O=C1NC(=C(Cl)Cl)/C(=N/S(=O)(=O)NCCc2c[nH]c3ccccc23)N1
inactive: NCI-H23 lung 97.4% | NCI-H226 lung 86% | NCI-H322M lung 27.7% | HOP-62 NSCLC 56.9% | NCI-H460 lung 66.8% | HOP-92 NSCLC 39% | NCI-H522 lung 17.2% | A549/ATCC NSCLC 99.3% | 786-0 renal 66.5% | COLO 205 colon 110% | DU-145 prostate 92.3% | K-562 leukemia 55% | MALME-3M melanoma 70% | MDA-MB-231 breast 44.8% | RXF 393 renal 81.9% | SF-268 CNS 21.4% | SF-295 CNS 98.7% | SF-539 CNS 25.1% | UACC-257 melanoma 73.9% | M14 melanoma 83.8%

O=C(CN1C(=O)/C(=C/c2ccco2)SC1=S)NCCc1c[nH]c2ccc(F)cc12
inactive: NCI-H23 lung 94.7% | NCI-H226 lung 92.4% | NCI-H322M lung 102% | HOP-62 NSCLC 117% | NCI-H460 lung 103% | HOP-92 NSCLC 102% | NCI-H522 lung 82.5% | A549/ATCC NSCLC 102% | 786-0 renal 104% | COLO 205 colon 115% | DU-145 prostate 108% | K-562 leukemia 101% | MALME-3M melanoma 108% | MDA-MB-231 breast 102% | RXF 393 renal 110% | SF-268 CNS 93.6% | SF-295 CNS 99.4% | SF-539 CNS 95.2% | UACC-257 melanoma 113% | M14 melanoma 106%

COc1cc(C(=O)/C=C/c2c(-c3cccs3)nc3ccccn23)cc(OC)c1OC
active: NCI-H322M lung -2.37% | NCI-H460 lung -48.1% | HOP-92 NSCLC -1.12% | NCI-H522 lung 1.24% | 786-0 renal 0.465% | COLO 205 colon 2.79% | DU-145 prostate 3.29% | RXF 393 renal 2.35% | SF-295 CNS -29.7% | SF-539 CNS -27%
inactive: NCI-H23 lung 14.1% | NCI-H226 lung 24.8% | HOP-62 NSCLC 16.3% | A549/ATCC NSCLC 13.7% | K-562 leukemia 25.7% | MALME-3M melanoma 33.9% | MDA-MB-231 breast 24.7% | SF-268 CNS 21% | UACC-257 melanoma 29.9% | M14 melanoma 11.7%

O=C(Cn1nnc2ccccc21)Nc1ccc(-c2nc3ccccc3s2)cc1
inactive: NCI-H23 lung 80.7% | NCI-H226 lung 67.5% | NCI-H322M lung 103% | HOP-62 NSCLC 101% | NCI-H460 lung 83% | HOP-92 NSCLC 73.1% | NCI-H522 lung 79.3% | A549/ATCC NSCLC 93.6% | 786-0 renal 95% | COLO 205 colon 105% | DU-145 prostate 74% | K-562 leukemia 55.2% | MALME-3M melanoma 96.9% | MDA-MB-231 breast 94.7% | RXF 393 renal 99.9% | SF-268 CNS 92.4% | SF-295 CNS 84.7% | SF-539 CNS 71.2% | UACC-257 melanoma 94.5% | M14 melanoma 90.6%
